From PubChem BioAssay (Tox21)
Where “and” joins values, the source holds several entries; their conditions need not be identical. Equal values may be shown once. Records with an inconclusive call do not appear. A call without a number means that no potency is given here. Where a structure was tested more than once in an assay, its records may differ in their call. Calls of active or inactive are those of the source. Unless noted, calls come from the whole dose curve; as a rule, active = well fitted curve in the direction sought with a large enough effect in the repeat runs; inconclusive = weak or mixed curves; inactive = no such curve, though single readings can be large; an effect the other way counts as inactive or inconclusive.

What was measured:
[1] = A CellTox Green Cytotoxicity Assay to monitor cytotoxicity in HEK293 cells - 32 hour (AID 1224881); note: nearly all actives have a fitted effect of over 40% in size; note: potency is the fitted concentration of half-maximal effect
Procedure, shortened: (§1)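 HEK293 cells premixed with CellTox Green dye were seeded at 600 cells/well and left 5 h at 37 C/5% CO2 before pin transfer of 23 nL compound in DMSO. Fluorescence from dye bound to dead-cell DNA was read during 40 h treatment.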

[2] = A CellTox Green Cytotoxicity Assay to monitor cytotoxicity in HepG2 cells - 0 hour (AID 1224882); note: nearly all actives have a fitted effect of over 35% in size
Procedure, shortened: (§2)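 HepG2 cells were seeded together with the CellTox Green dye at 600 cells/well, left 5 h at 37 C/5% CO2, then given compounds in DMSO. Fluorescence from dye bound to dead-cell DNA was read repeatedly over 40 h of treatment at 37 C.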

[3] = A CellTox Green Cytotoxicity Assay to monitor cytotoxicity in HepG2 cells - 32 hour (AID 1224883); note: nearly all actives have a fitted effect of over 50% in size; note: potency is the fitted concentration of half-maximal effect
Procedure, shortened: as §2

[4] = A CellTox Green Cytotoxicity Assay to monitor cytotoxicity in HEK293 cells - 8 hour (AID 1224884); note: nearly all actives have a fitted effect of over 35% in size; note: potency is the fitted concentration of half-maximal effect
Procedure, shortened: as §1

[5] = qHTS RealTime-Glo MT Cell Viability Assay in HepG2 cells - 16 hour (AID 1224885); note: nearly all actives have a fitted effect of over 50% in size; note: potency is the fitted concentration of half-maximal effect
Procedure, shortened: (§3)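 HepG2 suspension premixed with RealTime-Glo reagents is plated at 600 cells per well and left 5 h at 37 C/5% CO2. Compounds in DMSO then go in, and bioluminescence reflecting viable cell number is recorded over 40 h.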

[6] = qHTS RealTime-Glo MT Cell Viability Assay in HEK293 cells - 24 hour (AID 1224886); note: nearly all actives have a fitted effect of over 50% in size; note: potency is the fitted concentration of half-maximal effect
Procedure, shortened: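 Reads taken at 0, 8, 16, 24, 32 and 40 h from the same wells. HEK293 cells (600/well) carried RealTime-Glo reagents from seeding, with compound added after a 5 h settle at 37 C.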

[7] = qHTS RealTime-Glo MT Cell Viability Assay in HEK293 cells - 8 hour (AID 1224887); note: nearly all actives have a fitted effect of over 50% in size; note: potency is the fitted concentration of half-maximal effect
Procedure, shortened: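 HEK293 cells mixed with RealTime-Glo reagents (NanoLuc plus cell-permeant prosubstrate) at 600 cells/well, preincubated 5 h at 37 C/5% CO2, then given 23 nL compound in DMSO. Nonlytic luminescence from viable cells was read at 0, 8, 16, 24, 32 and 40 h.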

[8] = A CellTox Green Cytotoxicity Assay to monitor cytotoxicity in HEK293 cells - 16 hour (AID 1224888); note: nearly all actives have a fitted effect of over 35% in size; note: potency is the fitted concentration of half-maximal effect
Procedure, shortened: as §1

[9] = qHTS RealTime-Glo MT Cell Viability Assay in HepG2 cells - 0 hour (AID 1224889); note: nearly all actives have a fitted effect of over 50% in size
Procedure, shortened: as §3

[10] = A CellTox Green Cytotoxicity Assay to monitor cytotoxicity in HepG2 cells - 8 hour (AID 1224890); note: nearly all actives have a fitted effect of over 45% in size
Procedure, shortened: as §2

[11] = qHTS assay to identify small molecule antagonists of the estrogen receptor alpha (ER-alpha) signaling pathway using the BG1 cell line in the presence of 0.1 nM 17-beta-estradiol - cell viability counter screen (AID 1259241); note: nearly all actives have a fitted effect of over 40% in size
Procedure, shortened: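 Following 5 days in phenol red-free medium with charcoal-stripped serum, VM7Luc4E2 cells received test compounds alongside 0.1 nM 17beta-estradiol (final) at 37C for 22 hr. Live cells were then quantified via protease-substrate fluorescence.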

[12] = qHTS assay to identify small molecule antagonists of the androgen receptor (AR) signaling pathway using the MDA cell line in the presence of 0.5 nM R1881 - cell viability counter screen (AID 1259242); note: nearly all actives have a fitted effect of over 45% in size; note: potency is the fitted concentration of half-maximal effect
Procedure, shortened: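 MDA-kb2 cells (human breast carcinoma, stably carrying MMTV-luciferase reporter) were exposed to compounds with 0.5 nM R1881 (final) for 16 hr at 37C, 0% CO2; viability then read as live-cell protease fluorescence (CellTiter-Fluor, 30 min) in the same wells.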

[13] = biological target: Estrogen receptor (Homo sapiens) (UniProt P03372); assay: qHTS assay to identify small molecule antagonists of the estrogen receptor alpha (ER-alpha) signaling pathway using the BG1 cell line in the presence of 0.1 nM 17-beta-estradiol (AID 1259244); note: nearly all actives have a fitted effect of over 50% in size; note: potency is the fitted concentration of half-maximal effect
Procedure, shortened: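 VM7Luc4E2 cells (endogenous full-length ER-alpha, stable 4xERE-luciferase) were grown 5 days in phenol red-free medium with charcoal-stripped FBS, then exposed 22 h at 37C to compounds plus 0.1 nM (final) 17beta-estradiol; ONE-Glo luminescence read-out.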

[14] = qHTS assay to identify small molecule HDAC inhibitors (AID 1259364); note: top concentration of the series differs between compounds; nearly all actives have a fitted effect of over 45% in size
Procedure, shortened: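 Wild-type HCT-116 cells were plated overnight, exposed to compounds for 2 h at 37 °C, then given HDAC-Glo class I/II luminogenic reagent for 30 min at room temperature before luminescence was read.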

[15] = qHTS assay to identify small molecule HDAC inhibitors - cell viability counter screen (AID 1259365)
Procedure, shortened: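 HCT-116 wild-type, overnight attachment; 2hr drug exposure, 37C; CellTiter-Glo luminescent ATP readout after 30min RT.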

[16] = qHTS assay to identify small molecule agonists of the sonic hedgehog signaling (Shh) pathway - cell viability counter screen (AID 1259366); note: nearly all actives have a fitted effect of over 50% in size; note: potency is the fitted concentration of half-maximal effect
Procedure, shortened: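 Compounds in DMSO were pin-transferred onto 3T3 Gli1-Luc cells that had settled 4hr; plates then stood 24hr at 37C and 5% CO2. One hour before the end, CellTiter-Fluor was added and fluorescence recorded.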

[17] = qHTS assay to identify small molecule antagonists of the sonic hedgehog signaling (Shh) pathway - cell viability counter screen (AID 1259367); note: nearly all actives have a fitted effect of over 55% in size; note: potency is the fitted concentration of half-maximal effect
Procedure, shortened: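 NIH/3T3-derived Gli1-Luc reporter cells (2,000 per well) rested 4 hr at 37 C, then received DMSO compounds plus conditioned medium. After 23 hr of treatment, CellTiter-Fluor was added for 1 hr at 37C and fluorescence read.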

[18] = biological target: Androgen receptor (Homo sapiens) (UniProt P10275); assay: qHTS assay to identify small molecule antagonists of the androgen receptor (AR) signaling pathway using the MDA cell line in the presence of 0.5 nM R1881 (AID 1259243); note: nearly all actives have a fitted effect of over 50% in size
Procedure, shortened: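 MDA-kb2 human breast carcinoma cells carrying an MMTV-luciferase reporter (AR- and GR-responsive) were plated, rested 5 hr at 37C, dosed with compounds, then stimulated with 0.5 nM R1881 (final) for 16 hr; luminescence was read after ONE-Glo.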

[19] = qHTS assay to identify small molecule phospholipidosis (PLD) inducers (AID 1259344; active = well fitted curve in the direction sought with a large enough effect; an effect the other way counts as inactive or inconclusive; note: potency is the fitted concentration of half-maximal effect)
Procedure, shortened: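 HepG2 cells on collagen I, attached 4 h at 37 C, were co-treated with compound and LipidTOX Red dye for 24 h at 37 C, then fixed with paraformaldehyde plus Hoechst 33342 and imaged by high-content microscopy for phospholipid accumulation.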

[20] = qHTS assay to identify small molecule agonists of the sonic hedgehog signaling (Shh) pathway (AID 1259368; calls by dose curve; note: series mostly up to about 92 µM; nearly all actives have a fitted effect of over 15% in size)
Procedure, shortened: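 NIH/3T3-derived 3T3Gli1-Luc cells carrying a stably integrated Gli1 response element–firefly luciferase reporter were plated, left 4 hr at 37 C, then given compounds in DMSO for 24 hr. Luminescence was read 30 min after adding luciferase reagent.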

Chain of Estrogen receptor (Homo sapiens) (P03372 whole entry, looked up): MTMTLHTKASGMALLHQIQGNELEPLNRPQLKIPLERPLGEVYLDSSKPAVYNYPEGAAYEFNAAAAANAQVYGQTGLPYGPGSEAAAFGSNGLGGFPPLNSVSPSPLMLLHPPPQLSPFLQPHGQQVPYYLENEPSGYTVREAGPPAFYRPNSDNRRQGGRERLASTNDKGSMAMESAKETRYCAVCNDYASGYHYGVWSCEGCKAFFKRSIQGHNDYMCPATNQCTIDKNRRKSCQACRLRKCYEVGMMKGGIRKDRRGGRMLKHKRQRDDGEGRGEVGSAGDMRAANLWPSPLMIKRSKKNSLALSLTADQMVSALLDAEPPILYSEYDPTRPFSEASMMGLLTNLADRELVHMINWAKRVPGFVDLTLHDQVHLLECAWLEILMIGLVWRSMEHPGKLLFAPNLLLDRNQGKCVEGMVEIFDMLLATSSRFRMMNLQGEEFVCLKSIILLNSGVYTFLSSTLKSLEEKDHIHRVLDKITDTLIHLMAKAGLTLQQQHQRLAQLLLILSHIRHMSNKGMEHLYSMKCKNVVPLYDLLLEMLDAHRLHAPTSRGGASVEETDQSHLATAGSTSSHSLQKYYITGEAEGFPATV
Chain of Androgen receptor (Homo sapiens) (P10275 whole entry, looked up): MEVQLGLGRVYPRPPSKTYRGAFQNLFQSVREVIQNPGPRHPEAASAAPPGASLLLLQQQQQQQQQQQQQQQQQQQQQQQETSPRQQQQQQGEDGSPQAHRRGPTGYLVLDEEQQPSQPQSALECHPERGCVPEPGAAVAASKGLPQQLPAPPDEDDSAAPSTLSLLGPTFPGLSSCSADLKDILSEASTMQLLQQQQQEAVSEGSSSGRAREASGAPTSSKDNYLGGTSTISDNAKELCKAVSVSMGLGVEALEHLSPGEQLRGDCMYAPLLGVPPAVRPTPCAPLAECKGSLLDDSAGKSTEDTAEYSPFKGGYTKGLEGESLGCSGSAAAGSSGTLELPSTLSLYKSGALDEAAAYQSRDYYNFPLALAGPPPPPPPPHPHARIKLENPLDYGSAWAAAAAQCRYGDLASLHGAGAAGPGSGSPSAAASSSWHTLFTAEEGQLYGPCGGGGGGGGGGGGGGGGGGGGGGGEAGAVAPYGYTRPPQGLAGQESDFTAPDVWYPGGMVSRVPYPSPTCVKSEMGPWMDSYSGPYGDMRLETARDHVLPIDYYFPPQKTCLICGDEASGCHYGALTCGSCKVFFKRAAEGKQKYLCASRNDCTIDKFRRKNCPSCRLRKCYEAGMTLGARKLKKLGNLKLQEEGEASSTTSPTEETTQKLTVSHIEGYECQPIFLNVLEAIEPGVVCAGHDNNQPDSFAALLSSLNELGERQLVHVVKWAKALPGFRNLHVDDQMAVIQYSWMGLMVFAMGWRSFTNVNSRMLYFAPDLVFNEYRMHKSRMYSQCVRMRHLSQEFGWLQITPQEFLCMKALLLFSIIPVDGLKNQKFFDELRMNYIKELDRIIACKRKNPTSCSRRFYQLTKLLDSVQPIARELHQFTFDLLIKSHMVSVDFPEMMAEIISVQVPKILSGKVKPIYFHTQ

CCCCCCC(C)O (configuration not stated)
Potency [1]: inactive | Potency [2]: inactive | Potency [3]: inactive | Potency [4]: inactive | Potency [5]: inactive | Potency [6]: inactive | Potency [7]: inactive | Potency [8]: inactive | Potency [9]: inactive | Potency [10]: inactive | Potency [11]: inactive | Potency [12]: inactive | Potency [13]: inactive | Potency [14]: inactive | outcome [15]: inactive | Potency [16]: inactive | Potency [17]: inactive

CC1(C)C(C=C(Cl)Cl)C1C(=O)OCc1cccc(Oc2ccccc2)c1 (configuration not stated)
Potency [1]: inactive | Potency [2]: inactive | Potency [3]: inactive | Potency [4]: inactive | Potency [5]: inactive | Potency [6]: inactive | Potency [7]: inactive | Potency [8]: inactive | Potency [9]: inactive | Potency [10]: inactive | Potency [11]: inactive | Potency [12]: inactive | Potency [18]: inactive | Potency [13]: inactive | Potency [19]: inactive | Potency [14]: inactive | outcome [15]: inactive | Potency [16]: inactive | Potency [17]: inactive | Potency [20]: inactive

CCOC(=O)C(C)Oc1ccc(Oc2cnc3cc(Cl)ccc3n2)cc1 (configuration not stated)
Potency [1]: inactive | Potency [2]: inactive | Potency [3]: inactive | Potency [4]: inactive | Potency [5]: inactive | Potency [6]: 22.4 µM (active) and 36.4 µM (active) | Potency [7]: 14.1 µM (active) and 16.3 µM (active) | Potency [8]: inactive | Potency [9]: inactive | Potency [10]: inactive | Potency [11]: inactive | Potency [12]: inactive | Potency [13]: inactive | Potency [14]: inactive | outcome [15]: inactive | Potency [16]: inactive | Potency [17]: inactive | Potency [20]: inactive

C=C[C@@]1(C)CC(=O)[C@]2(O)[C@@]3(C)[C@@H](O)CCC(C)(C)[C@@H]3[C@H](O)[C@H](OC(C)=O)[C@@]2(C)O1
Potency [1]: inactive | Potency [2]: inactive | Potency [3]: inactive | Potency [4]: inactive | Potency [5]: inactive | Potency [6]: inactive | Potency [7]: inactive | Potency [9]: inactive | Potency [10]: inactive | Potency [11]: inactive | Potency [12]: inactive | Potency [13]: 15.4 µM (active) and 7.5 µM (active) | Potency [19]: inactive | Potency [14]: inactive | outcome [15]: inactive | Potency [17]: inactive

O=S1(=O)CCCO1
Potency [1]: inactive | Potency [2]: inactive | Potency [3]: inactive | Potency [4]: inactive | Potency [5]: inactive | Potency [6]: inactive | Potency [7]: inactive | Potency [8]: inactive | Potency [9]: inactive | Potency [10]: inactive | Potency [11]: inactive | Potency [12]: inactive | Potency [13]: inactive | Potency [14]: inactive | outcome [15]: inactive | Potency [16]: inactive | Potency [17]: inactive | Potency [20]: inactive

Cc1ccc(S(=O)(=O)O)cc1C
Potency [1]: inactive | Potency [2]: inactive | Potency [3]: inactive | Potency [4]: inactive | Potency [5]: inactive | Potency [6]: inactive | Potency [7]: inactive | Potency [8]: inactive | Potency [9]: inactive | Potency [10]: inactive | Potency [11]: inactive | Potency [12]: inactive | Potency [13]: inactive | Potency [19]: inactive | Potency [14]: inactive | outcome [15]: inactive | Potency [16]: inactive | Potency [17]: inactive

CCCCCCCCCCCCCO
Potency [1]: inactive | Potency [2]: inactive | Potency [3]: inactive | Potency [4]: inactive | Potency [5]: inactive | Potency [6]: inactive | Potency [7]: inactive | Potency [8]: inactive | Potency [9]: inactive | Potency [10]: inactive | Potency [11]: inactive | Potency [12]: inactive | Potency [13]: inactive | Potency [14]: inactive | outcome [15]: inactive | Potency [16]: inactive | Potency [17]: inactive | Potency [20]: inactive

CN(C)CCCN1c2ccccc2Sc2ccc(Cl)cc21
Potency [1]: 43.6 µM (active) | Potency [2]: inactive | Potency [3]: 24.5 µM (active) and 23.9 µM (active) | Potency [4]: 54.9 µM (active) and inactive | Potency [5]: 49 µM (active) and 23.9 µM (active) | Potency [6]: 24.5 µM (active) and 23.9 µM (active) | Potency [7]: 30.9 µM (active) | Potency [8]: 54.9 µM (active) and 26.8 µM (active) | Potency [10]: inactive | Potency [12]: 61.1 µM (active) | Potency [19]: 3.16 µM (active) | outcome [15]: inactive | Potency [16]: 30.6 µM (active) and 23.7 µM (active) | Potency [17]: 61.1 µM (active) | Potency [20]: inactive

CCCCCCCC/C=C\CCCCCCCC(=O)O
Potency [1]: inactive | Potency [2]: inactive | Potency [3]: inactive | Potency [4]: inactive | Potency [5]: inactive | Potency [6]: inactive | Potency [7]: inactive | Potency [8]: inactive | Potency [9]: inactive | Potency [10]: inactive | Potency [11]: inactive | Potency [12]: inactive | Potency [13]: inactive | Potency [19]: inactive | Potency [14]: inactive | outcome [15]: inactive | Potency [16]: inactive | Potency [17]: inactive | Potency [20]: inactive

CCc1cccc2c3c([nH]c12)C(CC)(CC(=O)O)OCC3 (configuration not stated)
Potency [1]: inactive | Potency [2]: inactive | Potency [3]: inactive | Potency [4]: inactive | Potency [5]: inactive | Potency [6]: inactive | Potency [7]: inactive | Potency [9]: inactive | Potency [10]: inactive | Potency [11]: inactive | Potency [12]: inactive | Potency [18]: inactive | Potency [13]: inactive | Potency [19]: inactive | Potency [14]: inactive | outcome [15]: inactive | Potency [16]: inactive | Potency [17]: inactive

Cc1ccc(S(=O)(=O)NCl)cc1
Potency [1]: inactive | Potency [2]: inactive | Potency [3]: inactive | Potency [4]: inactive | Potency [5]: inactive | Potency [6]: inactive | Potency [7]: inactive | Potency [8]: inactive | Potency [9]: inactive | Potency [10]: inactive | Potency [11]: inactive | Potency [12]: inactive | Potency [13]: inactive | Potency [19]: inactive | Potency [14]: inactive | outcome [15]: inactive | Potency [16]: inactive | Potency [17]: inactive

C=CC(C)(O)CCC=C(C)C (configuration not stated)
Potency [1]: inactive | Potency [2]: inactive | Potency [3]: inactive | Potency [4]: inactive | Potency [5]: inactive | Potency [6]: inactive | Potency [7]: inactive | Potency [8]: inactive | Potency [9]: inactive | Potency [10]: inactive | Potency [11]: inactive | Potency [12]: inactive | Potency [14]: inactive | outcome [15]: inactive | Potency [16]: inactive | Potency [17]: inactive | Potency [20]: inactive
